Assay outcomes from PubChem.
Only some compounds are listed: those with a hit (about 3.6% of all), similar ones and a draw of the others.
mHTT-CaM PPI inh: mHTT-calmodulin interaction abrogation. AlphaScreen His-mHTT/GST-CaM binding, luminescence. 3.6% of 190,000 active. inhibition, % at 15 µM. P42858. AID 1671202
Pf apPOL block: Pf-apPOL DNA polymerase inhibition; 0.25% of 210,000 active; AID 1794808; inhibition, % at 10 µM; Recombinant Pf-apPOL, molecular beacon fluorescence, 1.5 h
Of the large screens only hits and unclear results are named; the others gave an inactive call. No stated cut-off is given here; in the data, active means inhibition above about 50%; inactive means the rest.

COc1cc(Br)c(CNc2cc(C)ccc2C)cc1OC	none
O=C1OCCN1C(=O)[C@H]1[C@H](c2ccccc2)C(c2ccc(F)cc2)=NN1c1ccc(Br)cc1	none
CN1C/C(=C/c2ccco2)C(=O)/C(=C/c2ccco2)C1	none (no result: Pf apPOL block)
O=C(CC1Nc2ccccc2NC1=O)Nc1ccc(F)c(Cl)c1 (stereo not drawn)	none
CC(C)CNC(=O)C(=O)NCC1COC2(CCCCC2)O1 (stereo not drawn)	none
CN(C)CC(O)COc1ccc(C(C)(C)CC(C)(C)C)cc1 (stereo not drawn)	mHTT-CaM PPI inh 99
NC(=O)c1ccccc1NC(=O)COc1cccc(Cl)c1	none
CC1=NN(c2ccc(C)c(Cl)c2)C(=O)C1	mHTT-CaM PPI inh 91
O=C(Cc1nnc(-c2ccc3ncccc3c2)o1)NC1CCCCC1	none
Cc1cc(C(=O)NCC(C)C)nc2cc(-c3ccccc3)nn12	none
CCc1ccc(NC(=O)c2cc3c(CO)cnc(C)c3oc2=Nc2ccc(OC)cc2OC)cc1	Pf apPOL block 56.8
Cc1nc(C(N)=NOC(=O)c2ccccc2)c(C(F)(F)F)o1	none (no result: mHTT-CaM PPI inh)
O=c1oc2cc(Br)c(O)c(Br)c2s1	mHTT-CaM PPI inh 100
COc1ccc(N=Cc2cc3c(cc2[N+](=O)[O-])OCO3)cc1OC	none
Cc1cc(C)c(C(=O)N2CCC(CC(=O)NC3CCCCCC3)CC2)[nH]1	none
O=C(NC1CCCC(O)C1)C12CC3CC(CC(C3)C1)C2 (stereo not drawn)	none
Nc1cccc(-c2nc3ccc(-c4ccc5nc(-c6cccc(N)c6)[nH]c5c4)cc3[nH]2)c1	mHTT-CaM PPI inh 97
Cn1c2c(c(=O)[nH]c1=O)C(c1ccc(OCc3ccccc3)cc1)C1=C(N2)c2ccccc2C1=O (stereo not drawn)	mHTT-CaM PPI inh 86
O=C(C1CCCN(c2nccc3sccc23)C1)N1CCN(c2ccccc2F)CC1 (stereo not drawn)	mHTT-CaM PPI inh 90
CC(C)(C)C1CCc2c(sc3c2C(=O)NC(c2ccc(O)c([N+](=O)[O-])c2)N3)C1 (stereo not drawn)	mHTT-CaM PPI inh 59
Cc1ccccc1Cc1c(C)nc2c(C(=O)NC3CCCC3)cnn2c1C	none
CC[C@H]1C(c2cccc(Cl)c2)=NN(c2ccccc2)[C@@H]1CO	mHTT-CaM PPI inh 75.4
CC(C)COc1ccc(C(=NO)c2ccccc2)cc1	none (no result: mHTT-CaM PPI inh)
Cc1c(C(=O)O)sc2ncn(CC(=O)Nc3cccc(C(F)(F)F)c3)c(=O)c12	none
Cc1cccc(NC(c2ccc(Cl)cc2)c2ccc3cccnc3c2O)n1 (stereo not drawn)	mHTT-CaM PPI inh 98
CC(NC(=O)c1nn2c(c1Cl)NC(c1cccs1)CC2C(F)(F)F)c1ccccc1 (stereo not drawn)	none
COc1ccc(CCC(=O)N(Cc2ccsc2)Cc2ccco2)cc1	none
Cc1ccccc1-n1nc2c(c1NC(=O)C1CCCCC1)CSC2	mHTT-CaM PPI inh 52.0
COc1ccc(C2CC(c3ccc(Br)cc3)Nc3ncnn32)c(OC)c1 (stereo not drawn)	mHTT-CaM PPI inh 57
NC(=O)c1ccc(N=Cc2cc(Cl)cc(Cl)c2O)cc1	none
Cc1nc2ccccc2n1C(=O)c1ccc(F)cc1	none
Cc1cc(C)cc(C(=O)N2CCC3(CC2)NC(=O)N(Cc2cccc(Cl)c2)C3=O)c1	none
CCOc1ccccc1NC(=O)c1c(NCc2ccccn2)sc2c1CCCCC2	mHTT-CaM PPI inh 73
O=C(CNC(=O)C1CCCCC1)Nc1nc(C23CC4CC(CC(C4)C2)C3)cs1	none
CC(=O)NC(c1ccccc1)c1cc([N+](=O)[O-])c2cccnc2c1O (stereo not drawn)	mHTT-CaM PPI inh 100
CC(C)CC1C(=O)N(Cc2cn(CCC3OCCO3)nn2)CCS(=O)(=O)N1Cc1ccc(-c2ccc(F)cc2)cc1 (stereo not drawn)	mHTT-CaM PPI inh 68
COc1ccc(C)cc1NC(=O)N1CCC2(CC1)NC(=O)c1ccc(F)cc1N2C	none
COc1ccccc1C1=NN(C(=O)CN2CCCCC2)C(c2cc(C)ccc2C)C1 (stereo not drawn)	mHTT-CaM PPI inh 100
COc1cccc(C(=O)Nc2ccc(C(=O)Nc3nccs3)cc2)c1	none
COC(CNc1ncnc2c1cnn2-c1cccc(C)c1)OC	none
CCOc1ccc(NC2=CC(=NS(=O)(=O)c3ccc(F)cc3)c3ccccc3C2=O)cc1	mHTT-CaM PPI inh 67
COc1ccc(C2CCCN2C(=O)Nc2ccc(C)cc2Cl)cc1 (stereo not drawn)	none
CC(=O)N1CCc2sc(S(=O)(=O)NCc3ccc(C)c(C)c3)cc2C1	none
CC(C)(C)N=C1Nc2ccccc2NC12CCCN(C(=O)c1ccccc1F)C2 (stereo not drawn)	none
Cc1cccc(C2C(C(=O)NC(C)(C)C)c3ccccc3C(=O)N2C2CC2)c1 (stereo not drawn)	none
COc1cccc(C2C(C#N)=C(N)Oc3n[nH]c(C)c32)c1 (stereo not drawn)	none
NC(=O)CN1CCCCC1c1nc(-c2cnccn2)no1 (stereo not drawn)	none
Cn1c(=O)c(NCCc2c[nH]c3ccccc23)nc2ccncc21	mHTT-CaM PPI inh 100.2
COc1ccccc1-c1cc2ccc(OC(C)=O)cc2oc1=O	none
COc1ccc(C)cc1NC(=O)C12CCC(C)(C(=O)C1=O)C2(C)C (stereo not drawn)	none
c1ccc(Nc2nc(-c3cccnc3)cs2)nc1	none
CC(=O)Nc1ccc(N=Cc2c(C)c(C#N)c(=O)n(C)c2O)cc1	none
NNC(=O)c1c(NC(=O)c2ccccc2)sc2c1CCC2	mHTT-CaM PPI inh 64
CCOCC(=O)N1CCCC(c2ccnc(Nc3ccc(C)cc3)n2)C1 (stereo not drawn)	none
Cc1cccc(Cn2c(CN3CCC(C(=O)NCc4ccco4)CC3)cc3ccccc32)c1	none
Cc1ccccc1NC(=O)CN1C(=O)C(c2ccc(F)cc2)=NC1(C)C	none
Cc1cc2c(N3CCCC(C(=O)N4CCN(c5ccccc5)CC4)C3)nccc2s1 (stereo not drawn)	mHTT-CaM PPI inh 100
COCC(C)(O)CNC(=O)NCCc1ccc(OC)cc1 (stereo not drawn)	none
COc1ccc(C(=O)N2CCN(c3cc(-c4cccnc4)[nH]n3)CC2)cc1OC	none
O=C(CNCCO)Nc1sc2c(c1C(=O)Nc1ccc(Br)cc1)CCC2	mHTT-CaM PPI inh 66
O=C(NC1CCCCC1)c1ccc(-c2ccsc2)nc1	none
COc1ccc(Nc2ccc(OC)cc2)cc1	mHTT-CaM PPI inh 90
CCOc1ccc2nc(C)cc(Nc3ccc(C)c(Cl)c3)c2c1	mHTT-CaM PPI inh 94.8
CC(C)(C)C(=O)N1CCc2nc(-c3ccc(F)cc3)ncc2C1	none
Cc1ccc(NC(=O)Cn2cnc3c(-c4ccccc4)csc3c2=O)c(C)c1	none
CCCCNC(=O)CN1C(=O)/C(=C/c2ccccc2C)Sc2ccccc21	none
CC1=NN(C(=O)c2cccc([N+](=O)[O-])c2)C(O)(c2ccc(Cl)cc2)C1 (stereo not drawn)	mHTT-CaM PPI inh 59.0
O=C(CCCOc1ccccc1)N1CCN(c2cccc(Cl)c2)CC1	mHTT-CaM PPI inh 70.1
NS(=O)(=O)c1ccc(NC(NC(=O)c2ccc([N+](=O)[O-])cc2)C(Cl)(Cl)Cl)cc1 (stereo not drawn)	none
Cc1cccc(-n2nc3c(c2NC(=O)/C=C/c2ccccc2)CSC3)c1C	mHTT-CaM PPI inh 94.0
Cc1noc(C)c1CCC(=O)Nc1cccc(-c2ccc3nncn3n2)c1	none
